The values below come from PubChem BioAssay (EPA / NIEHS).

Each structure is given as a SMILES string. Calls of active or inactive are those of the source. Rule for the calls: active = hit-call score of the fitted dose curve at least 0.9, where 1 is the maximum; inconclusive = response in the unintended direction; inactive = score below 0.9.

The AC50 is the concentration at which the activity in the assay is half-maximal.

The nature of the assay: LTEA_HepaRG_LDH_cytotoxicity: Cytotoxicity Assessment in the Life Technologies and Expression Analysis (LTEA) Assay (AID 2283563). On the procedure:
LTEA_HepaRG is a cell based, multiplexed-readout assay that uses HepaRG, a human liver cell line, with measurements taken at 48 hours after chemical dosing on a 96-well plate.LTEA_HepaRG_LDH_cytotoxicity is one of 102 assay component(s) measured in the LTEA HepaRG cell culture assay. It is a marker of cell viability / cytotoxicity.Data from the assay component LTEA_HepaRG_LDH_cytotoxicity was analyzed into 1 endpoint. This assay endpoint, LTEA_HepaRG_LDH_cytotoxicity, was analyzed in the positive fitting direction relative to DMSO as the negative control and baseline of activity. Using a type of inducible reporter, measures of mRNA induction for loss-of-signal activity can be used to understand cell death. To generalize the intended target to other relatable targets, this assay endpoint is annotated to the cell cycle intended target family, where the subfamily is proliferation.
A total of 1060 chemcials from the ToxCast library were tested in eight-point concentration-response experiments. Cell culture and cytotoxicity assays were conducted at Thermo Fisher Scientific's Custom Services facility (Madison, WI). A single lot of human HepaRG cells (Thermo Fisher Scientific, Frederick, MD) was used for the cell culture experiments. 96-well format collagen type I coated plates of human HepaRG cells were prepared using established methods. Briefly, cryopreserved HepaRG cells were thawed, plated at a density of approximately 100,000 cells/well in HepaRG Thaw, Plate, and General Purpose media (HPRG770, Thermo Fisher Scientific), and incubated for 48 hours. 0.5% DMSO was selected as vehicle control to balance the requisite need of DMSO in HepaRG cultures to maintain differentiation (for example, baseline metabolism, proportions of hepatocytes vs. cholangiocytes), while enabling further hepatic receptor pathway activation (for example, PXR and CAR) in response to chemical exposure. 48 hours after plating, the culture medium was replaced with HepaRG Serum-Free Incudtion Media. Cells were exposed to each test chemical in duplicate and maintained in CO2 incubators for another 48 hours. Chemical plates were thawed to room temperature and 200x concentrations of treatment groups were prepared. 8-point conentration-reponse curves were made with the highest exposure at 100 uM, followed by half-log dilutions, all in 0.5% DMSO. Each test plate contained variouse controls, induction positive controls (1mM phenobarbital), cytotoxicity positive controls ([…] aflatoxin B1), vehicle controls (0.5% DMSO), and total lysis controls (0.5% DMSO). Cell morphology images were taken using an Essen IncuCyte FLR automated microscope, with six 96-well plates imaged in about 24 minutes. Images were captured and exported and JPEG files. Spent culture media was transfered to black-well plates for the LDH assay, and remaining media was sorted at -80 C for later use. Cells were treated with RLT buffer and frozen until shipped for gene expression analysis. Total RNA was isolated from the cell suspension in 75 uL of Buffer RLT (Qiagen, Germantown, MD 20874) by Quintiles/Expression Analysis (Durham, NC) using a custom isolation procedure. Total RNA from each plate well was transferred to a preamplification plate. Fluidigm's 96.96 Dynamic ArrayTM (Fluidigm, Amsterdam, the Netherlands) technology was used for gene expression analyses by quantitative reverse transcription polymerase chain reaction (qRT-PCR, performed by Quintiles/Expression Analysis, Durham, NC)89. Standard TaqManTM Assays (Applied Biosystems/ThermoFisher Scientific, Foster City, CA) were used to assess the expression of 93 genes selected based on their selectivity and sensitivity to important hepatic receptors known to be modulated by environmental chemicals; importance in human hepatocyte functionality; and hepatotoxicity. […]
`CCCOc1ccc(S(=O)(=O)N2CCN(CC)CC2)cc1-c1nc2c(CC)n(Cc3ccccn3)nc2c(=O)[nH]1`: the compound was called inactive.
On the same count and under the same terms, next, `C=CN1CCCC1=O`: “inactive”.
On to `OCc1ccccc1`, for which the call was inactive.
Same read-out and setting: next, `CCCC(CCC)C(=O)O`: “inactive”; `Cc1nc(-c2ccccn2)ncc1C(=O)Nn1cc(C)c2cc(F)ccc21`: “inactive”; `c1ccc2cc3ccccc3cc2c1`: “inactive”.
The same measure, in the same setting: for `OC(CCl)CCl` the value was “inactive”; for `CCc1cccc(CC)c1N`, “inactive”.
For `O=C(O)c1ccc2c(c1)nc(C(=O)NC1CCN(C3CC3)CC1)n2Cc1cc(-c2ccc(Cl)s2)on1`, the result was inactive.
As for `CCOc1ccc2[nH]cc(C(=O)NCc3ccccc3)c(=O)c2n1`, the result was inactive.
Turning to `CC(=O)c1ccccc1`, the result was inactive.
On to `C=CCc1cc(S(=O)(=O)c2ccc(O)c(CC=C)c2)ccc1O`, for which the AC50 is 76.7 µM (active).
Regarding `CCCCOC(=O)c1ccccc1`, the compound was called inactive.
With `OC[C@H]1O[C@@](CO)(O[C@H]2O[C@H](CO)[C@@H](O)[C@H](O)[C@H]2O)[C@@H](O)[C@@H]1O`, the compound was classed as inactive.
Same read-out and setting: for `C[C@@H](Oc1ccc(CNC(=O)c2cccnc2Oc2ccc3c(c2)OCO3)c(F)c1)C(=O)O` the value was “inactive”; for `c1ccc2c(c1)-c1cccc3c1c-2cc1ccccc13`, “inactive”.
Consider `C[C@]12C=CC(=O)C=C1CC[C@H]1[C@@H]3C[C@@H](O)[C@](O)(C(=O)CO)[C@@]3(C)C[C@H](O)[C@@]12F`, for which the compound was called inactive.
On the same count and under the same terms, next, `c1ccc2ncccc2c1`: “inactive”.
The same measure, in the same setting: for `Cn1cc[nH]c1=S` the value was “inactive”; for `Cn1c(=O)c2[nH]cnc2n(C)c1=O`, “inactive”; for `OC[C@H]1O[C@@H]2O[C@H]3[C@H](O)[C@@H](O)[C@@H](O[C@H]4[C@H](O)[C@@H](O)[C@@H](O[C@H]5[C@H](O)[C@@H](O)[C@@H](O[C@H]6[C@H](O)[C@@H](O)[C@@H](O[C@H]7[C@H](O)[C@@H](O)[C@@H](O[C@H]1[C@H](O)[C@H]2O)O[C@@H]7CO)O[C@@H]6CO)O[C@@H]5CO)O[C@@H]4CO)O[C@@H]3CO`, “inactive”.
For `COc1cc(C(C)C)c2c(c1)S(=O)(=O)N(COc1cc(=O)n3cccc(OCCN4CCCCC4)c3n1)C2=O`, the AC50 was 19.2 µM (active).
In the case of `O=C1CN(N=Cc2ccc([N+](=O)[O-])o2)C(=O)N1`, the compound was called inactive.
`COCc1nnc(-c2ccc[n+]([O-])c2)n1-c1c(Cl)c(Cl)cc2[nH]c(=O)c(=O)[nH]c12`: the call was inactive.
For the compound `Nc1ccn([C@@H]2O[C@H](CO)[C@@H](O)[C@@H]2O)c(=O)n1`, the result was inactive.
The same measure, in the same setting: for `CCCc1ccccc1` the value was “inactive”; for `CCn1nc(C)c2c1C(=O)NCC(c1ccc(O)cc1)=N2`, “inactive”.
`OCCOCCOCCO`: the result was inactive.
On the same count and under the same terms, for `NC(=O)NN=Cc1ccc([N+](=O)[O-])o1` the value was “inactive”.
The same measure, in the same setting: for `OCCNCCO` the value was “inactive”.
For `O=C(O)c1cccc(C[C@@H]2COc3ccc(OCc4nc5cc(F)ccc5s4)cc3[C@@H]2O)c1`, the AC50 is 75.6 µM (active).
As for `COc1cc2c(c(OC)c1OC)-c1ccc(OC)c(=O)cc1[C@@H](NC(C)=O)CC2`, the outcome was inactive.
Take `CCc1ccc(O)c(C(C)(C)C)c1`: the result was inactive.
On the same count and under the same terms, for `OCC(CO)(CO)CO` the value was “inactive”; for `CC(C)CCCCCCOC(=O)C1CCCCC1C(=O)OCCCCCCC(C)C` (stereo not given), “inactive”.
In the case of `CCCCN1C(=O)[C@@H]([C@H](O)C2CCCCC2)NC(=O)C12CCN(Cc1ccc(Oc3ccc(C(=O)O)cc3)cc1)CC2`, the half-maximal activity concentration (AC50) is 37.5 µM (active).
For `O=C(O)c1cccc(C(=O)O)c1`, the result was inactive.
Still for that read-out and setting: next, `CC[C@H](C)C(=O)O[C@H]1C[C@H](O)C=C2C=C[C@H](C)[C@H](CC[C@@H](O)C[C@@H](O)CC(=O)O)[C@H]21`: “inactive”; `NNC(=O)c1ccncc1`: “inactive”.
Still for that read-out and setting: next, `Cc1ccc(S(=O)(=O)NC(=O)NN2CCCCCC2)cc1`: “inactive”.
